# From PubChem BioAssay
# Activity calls are given as the source filed them. The rule behind the calls is not given here.
# Test system: Aerobactin synthetase IucA (Klebsiella pneumoniae hvKP1)
# Test: Biochemical IucA enzyme inhibition primary screen of the Spectrum library (AID 1346200);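 note: 100% = wells without compound and 0% = wells lacking enzyme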
# Settings: malachite green pyrophosphate, A620, at 8 µM, active compounds read low
row,SMILES,activity remaining
1,CC(=O)OC1CCC2(C)C(=CC=C3C2CCC2(C)C3CCC2C(C)/C=C/C(C)C(C)C)C1(C)C (stereo unspecified),125% (inactive)
2,CC(=O)O[C@H]1CC[C@@]2(C)C(CC[C@]3(C)C2C(=O)C=C2C4[C@@H](C)[C@H](C)CC[C@]4(C(=O)O)CC[C@]23C)C1(C)C (stereo partly specified),113% (inactive)
3,Cc1c(NC(C)C)c(=O)n(-c2ccccc2)n1C,105% (inactive)
4,CC(C)=CC1C(C(=O)O)C1(C)C (stereo unspecified),121% (inactive)
5,O=c1c(-c2ccc(O)cc2)coc2c(C3O[C@H](CO)[C@@H](O)[C@H](O)[C@H]3O)c(O)ccc12 (stereo partly specified),105% (inactive)
6,OCC(O)C(O)C(O)C(O)C(O)CO (stereo unspecified),93% (inactive)
7,CC1=C2[C@H]([C@@H](C)CC[C@@H]2/C=C(\C)C(=O)O)[C@@H](O)C1,116% (inactive)
8,COc1c2occc2c(OC)c2c(=O)cc(C)oc12,116% (inactive)
9,C=CC(N)CCC(=O)O (stereo unspecified),119% (inactive)
10,NC(=O)c1cccnc1,109% (inactive)
11,CCCCCCNC(=O)n1cc(F)c(=O)[nH]c1=O,112% (inactive)
12,CC(=O)OCC(=O)[C@H]1CCC2C3CCC4=CC(=O)CC[C@]4(C)C3CC[C@@]21C (stereo partly specified),111% (inactive)
13,COc1cc2c(cc1OC)C(=O)OC2,110% (inactive)
14,CC(=O)O[C@H]1C[C@@H](OC(C)=O)C(C)(C)C2CC(=O)[C@]3(C)C(CC[C@@]4(C)[C@H](C(=O)O)OC(=O)C5OC543)[C@]21C (stereo partly specified),122% (inactive)
15,CN(C)CCOC(c1ccc(Cl)cc1)c1ccccn1 (stereo unspecified),115% (inactive)
16,C[C@]12CCC(=O)C=C1C=CC1C2CC[C@@]2(C)C1CC[C@@]21CCC(=O)O1 (stereo partly specified),119% (inactive)
